From PubChem BioAssay (NCATS) come the findings set out here.

Molecules are shown by their SMILES. Inconclusive results are not listed. A number with no mark means an inactive call. Active and inactive are the calls of the source. Calls come from the whole dose curve; as a rule, active = well fitted inhibition curve with a large enough effect in the signal ratio, with a control signal flat (not every such curve was filed as active); inconclusive = small, poorly fitted or top-dose-only effect, or effect the other way, or a change in a side signal; inactive = flat fitted curve, though single readings scatter; the % refers to the signal ratio.

Sequence of Glucocorticoid receptor (Homo sapiens) (P04150 whole entry, looked up): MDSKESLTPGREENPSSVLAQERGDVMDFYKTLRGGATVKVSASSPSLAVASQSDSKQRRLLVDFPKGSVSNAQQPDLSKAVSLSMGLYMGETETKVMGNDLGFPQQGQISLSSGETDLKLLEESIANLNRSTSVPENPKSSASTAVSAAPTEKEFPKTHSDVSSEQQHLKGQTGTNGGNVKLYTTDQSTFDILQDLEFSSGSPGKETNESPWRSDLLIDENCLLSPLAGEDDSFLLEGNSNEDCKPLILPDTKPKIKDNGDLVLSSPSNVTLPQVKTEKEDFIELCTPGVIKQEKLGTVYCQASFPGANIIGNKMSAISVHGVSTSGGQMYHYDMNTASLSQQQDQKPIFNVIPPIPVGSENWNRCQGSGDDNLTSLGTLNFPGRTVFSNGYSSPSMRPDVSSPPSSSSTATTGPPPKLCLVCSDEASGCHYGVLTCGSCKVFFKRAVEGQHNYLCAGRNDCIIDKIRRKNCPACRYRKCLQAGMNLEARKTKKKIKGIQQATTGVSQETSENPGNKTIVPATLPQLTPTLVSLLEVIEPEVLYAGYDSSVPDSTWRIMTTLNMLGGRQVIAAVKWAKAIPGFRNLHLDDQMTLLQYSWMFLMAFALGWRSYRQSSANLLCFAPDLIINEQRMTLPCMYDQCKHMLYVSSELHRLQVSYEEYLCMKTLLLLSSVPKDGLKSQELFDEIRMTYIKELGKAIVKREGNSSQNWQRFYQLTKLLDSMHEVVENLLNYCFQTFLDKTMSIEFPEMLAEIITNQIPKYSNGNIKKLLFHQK

This experiment has as its target Glucocorticoid receptor (Homo sapiens) (UniProt P04150). As to the kind of experiment: qHTS assay for small molecule antagonists of glucocorticoid receptor signaling (AID 588533). To be noted: HeLa MMTV-bla, GRE beta-lactamase ratio, antagonist mode, 18 h; series mostly up to 76.8 µM; activity change, negative = inhibition: at the top concentration. An excerpt: NIH Chemical Genomics Center [NCGC] U.S. Environmental Protection Agency [EPA] National Institutes of Environmental Health Sciences [NIEHS] National Toxicology Program [NTP] NCGC Assay Overview The Glucocorticoid receptor (GR), a nuclear receptor subfamily member and its natural ligands includes […] etc. The GR is a validated drug target for inflammation. GR ligands such as dexamethasone are clinically available as anti-inflammatory drugs. Glucocorticoids implicate a role in carbohydrate, protein and lipid metabolisms and programmed cell death. They are also a component of many chemotherapy regimens for the treatment of leukemias, lymphomas, and myelomas because of their role in the induction of apoptosis.
NCGC Assay Protocol Summary Using a beta-lactamase reporter-gene under control of glucocorticoid response element (GRE), a cell-based assay [CellSensor MMTV-bla HeLa cell line assay developed by Invitrogen] was used to measure GR ligands signaling. CellSensor MMTV-bla HeLa cells were used with assay medium containing 1% charcoal/dextran treated FBS, 0.1 mM NEAA, 1 mM sodium pyruvate and 25mM HEPES. The assay was performed in clear bottom black Greiner 1536-well plates. Library compounds were measured for their ability to inhibit the reporter gene activity. Compounds were screened in a titration series in 1536-well format. […] Data was normalized relative to Dexamethasone control (2 nM, 100%), and DMSO only wells (basal, 0%). Concentration-response titration points for each compound were fitted to the Hill equation yielding concentrations of half-maximal inhibition (IC50) and maximal response (efficacy) values. qHTS protocol for GR beta-lactamase assay in antagonist mode [Step] [Parameter] [Value] [Description] 1. Reagent; 5 uL; 1500 cells/well 2. Incubation; 37 C for 3-5 hrs 3. Compounds; 23 nL; 0.59 nM to 92 uM 4. […] Agonist (Stimulator); 1uL; Dexamethasone at 2 nM (final) concentration 6. Incubation; 37 C for 18 hrs 7. Detection reagent; 1 uL of CCF4-dye 8. Incubation; RT for 2 hrs 9. Detection; Fluorescence; Envision plate reader
`C[C@H]1C(=O)O[C@@H]2CCN3CC=C(COC(=O)[C@](C)(O)[C@]1(C)O)[C@H]23`: the “activity change, negative = inhibition” value is 8.62%.
The same measure, in the same setting: as for `O=c1n(Cl)c(=O)n(Cl)c(=O)n1Cl`, the figure is -2.72%; as for `CCNc1nc(Cl)nc(NCC)n1`, 3.53%; as for `CCOP(=S)(OCC)O/N=C(\C#N)c1ccccc1`, 15.8%.
On to `C=CCOC(Cn1ccnc1)c1ccc(Cl)cc1Cl` (stereo not given), for which the Potency entry is “inactive”.
As for `CN(C)C(=S)SSC(=S)N(C)C`, the “activity change, negative = inhibition” value is 1.14%.
As for `CCC(=O)O[C@H]1CC[C@H]2[C@@H]3CCC4=CC(=O)CC[C@]4(C)[C@H]3CC[C@]12C`, the Potency is 31.6 µM (active).
On to `COC(=O)C1=C(C)NC(C)=C(C(=O)OC)C1c1ccccc1[N+](=O)[O-]`, for which the Potency is 31.6 µM (active).
As to `O=C(CCl)c1ccc(Cl)cc1Cl`, the Potency is 14.1 µM (active).
On to `Cc1ccc(N=CN(C)C=Nc2ccc(C)cc2C)c(C)c1`, for which the “activity change, negative = inhibition” value is 24.5%.
